This is an account of results in PubChem BioAssay.

Active and inactive are the calls of the source.

A short description of assay [1]: compounds binding Alexa647 anti-His antibody – biochemical, small-molecule microarray, 635 nm fluorescence, artefact control for SMM control protein annotation, primary screen (AID 1128).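 Further: score merges feature fluorescence with signal-to-noise for each printed compound spot.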 To be noted: higher = more signal.
Assay [2] deals with Human papillomavirus type 1a E7 protein (residues 1-88). Description: HPV1a E7 small-molecule binders, primary screen, biochemical, small-molecule microarray, residues 1-88, 635 nm (AID 1129). The note with it: small-molecule microarray binding, fluorescence 635 nm; higher = more signal.
Assay [3] has as its target Focal adhesion kinase 1 (Homo sapiens) (UniProt Q05397). Description: PTK2 protein binding on printed compound slides – biochemical, small-molecule microarray, 635/667 nm fluorescence, BSA, DTT, primary screen (AID 1130).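 Further: composite of spot emission at 667 nm and signal to noise over triplicate slides.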 To be noted: 635 nm fluorescence, higher = more signal.
Assay [4] concerns Fibrinogen (Alexa647-labelled). Description: Alexa647-fibrinogen binding to printed small molecules – biochemical, small-molecule microarray, 635/667 nm fluorescence, artefact control for SMM control-protein annotation, profiling panel (AID 1131).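 Further: z-score merges 667 nm fluorescence with per-spot signal-to-noise over triplicate slides.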 The note with it: fibrinogen-A647 binding fluorescence, higher = more signal.
Assay [5] deals with Follistatin (Homo sapiens) (UniProt P19883). Description: FST protein binding to printed compounds – biochemical, small-molecule microarray, 635/667 nm fluorescence, primary screen (AID 1132). The note with it: 635 nm fluorescence, higher = more signal.
The target in assay [6] is Fibroblast growth factor 2 (Homo sapiens) (UniProt P09038). Briefly: basic fibroblast growth factor binding to printed compounds – biochemical, small-molecule microarray, 635/667 nm fluorescence, primary screen (AID 1133). The note with it: FGF2, fluorescence 635/667, higher = more signal.
Assay [7] in a line: JC-1 mitochondrial potential readout, lung cancer cells – cell-based, A549, JC-1 fluorescence, basal, 24 h, 100 nL, profiling panel (AID 1138).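 Further: A549 lung adenocarcinoma cells under basal conditions with no added stimulus; test concentration not given here.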 To be noted: higher = more signal.
For assay [8], the system named is Lefty1. Description: Lefty1 protein binding to printed compounds – biochemical, small-molecule microarray, 635/667 nm fluorescence, primary screen (AID 1139). To be noted: fluorescence 635/667, higher = more signal.
The subject of assay [9] is wheat germ agglutinin (Triticum aestivum), Alexa647-labelled. Description: Alexa647-WGA lectin binding to printed small molecules – biochemical, small-molecule microarray, 635/667 nm fluorescence, artefact control for SMM control-protein annotation, profiling panel (AID 1140).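 Further: score merges 667 nm feature emission with signal to noise over triplicate slides.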 To be noted: WGA-A647 binding, 635 nm fluorescence, higher = more signal.
The target in assay [10] is Luciferin 4-monooxygenase (Photinus pyralis) (UniProt P08659). Description: inhibition of purified Photinus pyralis luciferase – biochemical, luminescence, purified enzyme, 2006 set, primary screen (AID 1141).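 Further: cell-free assay with purified firefly luciferase at 100 ng per well in PBS; test concentration not given here.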 The note with it: purified firefly luciferase, SteadyGlo luminescence, 30 min; higher = more signal, called active from +8 up or from −8 down.
Assay [11] relates to Wnt5a (protein binding on small-molecule microarray). Description: small molecules binding Wnt5a protein – biophysical, small-molecule microarray, 635/667 nm fluorescence, primary screen (AID 1142).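 Further: fluorescence read at 667 nm with signal to noise per printed feature.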 The note with it: 635 nm fluorescence, higher = more signal.
Assay [12] can be described thus: ATP-based viability of Huh7 replicon cells – cell-based, CellTiter-Glo luminescence, basal, 48 h, cytotoxicity control for HCV replication inhibitor project, primary screen (AID 1143).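 Further: Huh7 hepatoma cells carrying a hepatitis C replication reporter with no stimulus; test concentration not given here.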 To be noted: higher = more signal, called active from +8 up or from −8 down. (In antiviral work, replicon cells carry a viral genome segment that copies itself.)
A short description of assay [13]: basal CRE-LacZ reporter activity in PC12 – cell-based, unstimulated, primary screen (AID 1145). The note with it: no forskolin, luminescence, 4.5 h, higher = more signal, called active from +8 up or from −8 down.
Assay [14] can be described thus: forskolin-driven CRE-LacZ activity in PC12 – cell-based, CRE-LacZ reporter, forskolin-stimulated, primary screen (AID 1146).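 Further: PC12 cells with 6xCRE LacZ reporter stimulated by forskolin 10 µM; beta-galactosidase reporter signal reflecting CREB driven transcription.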 The note with it: luminescence, 4.5 h, higher = more signal, called active from +8 up or from −8 down.
Assay [15] has as its target Streptavidin (Streptomyces avidinii) (UniProt P22629). Briefly: compounds binding control protein streptavidin – biophysical, small-molecule microarray, 635/667 nm fluorescence, artefact control for SMM compound annotation, primary screen (AID 1147).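 Further: signal reflects streptavidin binding to arrayed compounds as a control protein.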 The note with it: higher = more signal.
The nature of assay [16]: probe aInhba binding on compound microarray – biochemical, small-molecule microarray, 635/667 nm fluorescence, primary screen (AID 1148).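 Further: score merges 667nm spot fluorescence with signal-to-noise for antibody binding to printed compounds.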 To be noted: higher = more signal.
In assay [17] the target is Torsin-1A (Homo sapiens) (UniProt O14656). Briefly: TOR1A wild-type binding on microarray – cell lysate, small-molecule microarray, lysate, 635/667 nm, primary screen (AID 1149). The note with it: COS7 hTOR1A-WT lysate, 635 nm fluorescence, higher = more signal.
The target is the same in assay [18]. Briefly: torsin A mutant lysate binding on microarrays – cell lysate, small-molecule microarray, COS7 lysate, 635/667 nm fluorescence, primary screen (AID 1150).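 Further: score pools 667 nm emission and signal to noise measuring lysate protein binding.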 The note with it: COS7 hTOR1A mutant lysate, 635 nm fluorescence, higher = more signal.
The subject of assay [19] is Sonic hedgehog protein (Shh). Briefly: Sonic hedgehog microarray binding compounds – biochemical, small-molecule microarray, 635/667 nm fluorescence, primary screen (AID 1151).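 Further: Shh protein binding to compounds spotted on small-molecule microarray slides; score combines spot fluorescence intensity with signal-to-noise across triplicate slides.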 The note with it: 635 nm fluorescence, higher = more signal.

Sequence of Luciferin 4-monooxygenase (Photinus pyralis) (P08659 whole entry, looked up): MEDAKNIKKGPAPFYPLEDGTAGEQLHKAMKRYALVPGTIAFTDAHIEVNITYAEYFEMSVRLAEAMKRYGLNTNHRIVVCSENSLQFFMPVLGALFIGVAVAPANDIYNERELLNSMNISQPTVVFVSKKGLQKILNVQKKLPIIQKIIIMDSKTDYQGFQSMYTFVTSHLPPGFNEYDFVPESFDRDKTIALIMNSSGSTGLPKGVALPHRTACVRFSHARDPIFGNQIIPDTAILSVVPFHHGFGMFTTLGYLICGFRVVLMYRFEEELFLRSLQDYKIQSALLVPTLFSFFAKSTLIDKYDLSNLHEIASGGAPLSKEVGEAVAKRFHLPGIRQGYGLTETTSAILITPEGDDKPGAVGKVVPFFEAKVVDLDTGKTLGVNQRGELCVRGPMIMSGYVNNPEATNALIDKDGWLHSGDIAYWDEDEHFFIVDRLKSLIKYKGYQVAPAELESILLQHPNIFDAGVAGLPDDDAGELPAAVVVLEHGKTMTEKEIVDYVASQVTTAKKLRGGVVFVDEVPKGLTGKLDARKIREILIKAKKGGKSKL
Sequence of Streptavidin (Streptomyces avidinii) (P22629 whole entry, looked up): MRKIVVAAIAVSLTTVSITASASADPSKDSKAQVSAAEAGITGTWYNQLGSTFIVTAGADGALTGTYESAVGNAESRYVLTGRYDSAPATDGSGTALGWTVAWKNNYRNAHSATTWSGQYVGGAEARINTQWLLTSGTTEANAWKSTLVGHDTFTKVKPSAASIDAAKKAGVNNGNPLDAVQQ
Sequence of Fibroblast growth factor 2 (Homo sapiens) (P09038 whole entry, looked up): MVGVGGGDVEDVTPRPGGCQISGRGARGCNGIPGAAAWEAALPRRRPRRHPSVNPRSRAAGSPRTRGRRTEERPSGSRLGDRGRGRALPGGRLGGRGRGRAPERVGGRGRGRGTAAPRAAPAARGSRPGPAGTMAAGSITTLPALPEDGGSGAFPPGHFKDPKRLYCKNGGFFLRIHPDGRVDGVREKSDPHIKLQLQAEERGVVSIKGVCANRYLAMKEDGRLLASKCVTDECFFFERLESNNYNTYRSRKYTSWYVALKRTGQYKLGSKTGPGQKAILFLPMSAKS
Sequence of Follistatin (Homo sapiens) (P19883 whole entry, looked up): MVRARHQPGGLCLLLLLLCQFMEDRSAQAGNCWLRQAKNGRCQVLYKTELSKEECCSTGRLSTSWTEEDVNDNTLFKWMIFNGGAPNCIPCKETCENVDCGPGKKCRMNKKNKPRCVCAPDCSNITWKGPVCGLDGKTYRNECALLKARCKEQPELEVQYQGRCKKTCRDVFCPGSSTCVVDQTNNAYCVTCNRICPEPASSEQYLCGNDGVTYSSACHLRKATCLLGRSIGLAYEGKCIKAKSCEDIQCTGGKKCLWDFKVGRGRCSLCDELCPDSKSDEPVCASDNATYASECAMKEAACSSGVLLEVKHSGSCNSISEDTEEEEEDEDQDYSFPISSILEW
Sequence of Focal adhesion kinase 1 (Homo sapiens) (Q05397 whole entry, looked up): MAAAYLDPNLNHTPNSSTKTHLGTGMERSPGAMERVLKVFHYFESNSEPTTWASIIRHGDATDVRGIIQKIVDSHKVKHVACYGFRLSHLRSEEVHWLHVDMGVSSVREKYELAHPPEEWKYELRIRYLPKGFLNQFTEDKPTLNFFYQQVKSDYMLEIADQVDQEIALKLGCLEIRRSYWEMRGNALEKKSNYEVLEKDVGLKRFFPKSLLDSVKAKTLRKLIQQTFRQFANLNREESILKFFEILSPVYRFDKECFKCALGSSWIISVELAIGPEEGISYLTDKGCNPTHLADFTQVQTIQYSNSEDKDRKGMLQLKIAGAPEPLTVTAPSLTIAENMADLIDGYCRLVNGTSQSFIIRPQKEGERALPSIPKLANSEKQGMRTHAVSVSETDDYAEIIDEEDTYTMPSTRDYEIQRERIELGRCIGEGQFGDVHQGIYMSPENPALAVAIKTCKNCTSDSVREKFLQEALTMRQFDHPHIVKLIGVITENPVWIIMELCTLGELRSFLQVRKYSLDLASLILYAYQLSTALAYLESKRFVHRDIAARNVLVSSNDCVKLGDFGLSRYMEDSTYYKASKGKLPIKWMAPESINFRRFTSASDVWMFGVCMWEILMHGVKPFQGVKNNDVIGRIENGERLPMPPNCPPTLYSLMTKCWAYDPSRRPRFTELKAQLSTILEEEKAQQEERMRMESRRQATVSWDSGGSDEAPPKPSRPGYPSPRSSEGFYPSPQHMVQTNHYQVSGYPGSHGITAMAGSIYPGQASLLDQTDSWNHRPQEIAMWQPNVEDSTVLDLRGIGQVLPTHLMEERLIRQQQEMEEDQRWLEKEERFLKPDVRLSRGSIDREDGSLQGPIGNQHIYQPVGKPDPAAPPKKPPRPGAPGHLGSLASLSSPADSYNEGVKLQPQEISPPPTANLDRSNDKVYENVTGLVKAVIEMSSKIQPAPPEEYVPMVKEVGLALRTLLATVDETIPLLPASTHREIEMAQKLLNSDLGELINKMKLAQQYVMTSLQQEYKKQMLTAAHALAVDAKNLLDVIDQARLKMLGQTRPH
Sequence of Torsin-1A (Homo sapiens) (O14656 whole entry, looked up): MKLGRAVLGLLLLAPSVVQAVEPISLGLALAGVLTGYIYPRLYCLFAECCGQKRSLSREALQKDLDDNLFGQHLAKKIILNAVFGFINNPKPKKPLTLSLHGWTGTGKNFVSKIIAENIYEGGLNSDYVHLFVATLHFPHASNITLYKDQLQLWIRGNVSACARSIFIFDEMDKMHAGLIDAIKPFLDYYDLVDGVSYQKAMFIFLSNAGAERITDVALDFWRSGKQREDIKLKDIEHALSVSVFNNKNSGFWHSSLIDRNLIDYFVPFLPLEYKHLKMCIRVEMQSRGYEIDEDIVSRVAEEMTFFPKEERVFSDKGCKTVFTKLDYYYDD

Turning to `CCOC(=O)[C@H]1C/C=C/C[C@H](C(=O)OCC)C(=O)O[C@H]2[C@@H](OC)O[C@H](CO)[C@@H](OC(=O)Nc3ccc(Br)cc3)[C@@H]2OC1=O`, the composite z-score in assay [1] worked out at 0.441; in assay [2], 1.21; in assay [3], 0.361; in [4] it was 0.708; in [5], 0.623; in assay [6], 0.376. The composite z-score in assay [8] is 0.588; in [9] it was 1.21; in [11], 0.172; in assay [15], 0.521; in assay [16], -0.121; in assay [17], 0.164. The composite z-score in assay [18] was -0.2; in assay [19], 0.69. Further, the z-score in [7] was -2.32; in [10], -1.72 (inactive); in assay [12], -6.64 (inactive); in [13], -0.614 (inactive); in [14], -1.23 (inactive).

With `O=C(CS)NCCCCCNC(=O)[C@H]1C[C@H]2C(=O)N[C@@H](Cc3ccccc3)C(=O)N2[C@H]1c1ccc(O)cc1`, the composite z-score in [1] was 1.58; in assay [2] it was 1.06; in [3] it was 0.485; in assay [4], 0.948; in assay [5], 1.43; in assay [6], 1.14. Further, the composite z-score in assay [8] came out at 0.854; in assay [9], 1.21; in [11] it was 0.252; in [15], 0.0842; in [16] it was 0.0018; in assay [17], 1.04. Besides, the composite z-score in assay [18] was 0.746; in [19], 2.09. In addition, the z-score was -0.586 in [7]; -2.91 (inactive) in assay [10]; -0.164 (inactive) in assay [12]; -0.809 (inactive) in assay [13]; -0.819 (inactive) in [14].

As to `O=C(CS)NCCCCCNC(=O)[C@H]1C[C@H]2C(=O)N3CCC[C@H]3C(=O)N2[C@H]1c1ccc(O)cc1`, the composite z-score in assay [1] was 0.215; in assay [2], -1.25; in assay [3], -0.384; in assay [4], -0.743; in [5] it was 0.927; in assay [6], 0.917. Besides, the composite z-score in assay [8] was -0.0421; in [9], -1.68; in [11], 0.143; in assay [15] it was -1.13; in assay [16], -0.024; in [17] it was -0.159. The composite z-score in [18] came to 0.0883; in assay [19] it was 1.63. In addition, the z-score in assay [7] was 1.54; in assay [10] it was -1.75 (inactive); in assay [12] it was -0.564 (inactive); in [13] it was -0.528 (inactive); in assay [14] it was -1.59 (inactive).

On to `COc1ccc([Si](C)(C)[C@H]2[C@H](CCO)O[C@@]3(C(=O)N(Cc4ccc(N5CCCCC5=O)cc4)c4ccccc43)[C@@H]2C)cc1`, for which the composite z-score amounted to 1.91 in [1]; 1.1 in assay [2]; 0.0098 in [3]; 0.903 in [4]; 1.3 in [5]; 0.753 in [6]. Besides, the composite z-score in [8] is 1.36; in assay [9] it was 1.14; in assay [11], -0.0939; in assay [15], -0.0077; in [16], -0.128; in assay [17] it was 0.446. The composite z-score in [18] is 0.62; in [19], 1.58. The z-score is 1.33 in assay [7]; -1.39 (inactive) in assay [10]; -3.56 (inactive) in [12]; 1.98 (inactive) in assay [13]; -2.57 (inactive) in assay [14].

`CCOC(=O)C[C@H]1[C@H](OC(=O)c2cc3ccccc3oc2=O)[C@@H](NC(=O)c2ccc3ccccc3c2)c2cc(OCCCO)ccc2N1C(=O)c1ccc2ccccc2n1`: the composite z-score in assay [1] came to 0.322; in assay [2], 1.04; in assay [3], 0.0147; in assay [4], 0.973; in [5], 0.986; in assay [6], 0.927. The composite z-score is 0.488 in assay [8]; 1.05 in [9]; 0.338 in assay [11]; 0.895 in [15]; 0.0497 in [16]; 0.419 in assay [17]. In addition, the composite z-score in assay [18] was determined as 0.268; in [19], 0.43. For the same molecule, the z-score was 1.33 in [7]; -0.233 (inactive) in [10]; -0.574 (inactive) in assay [12]; 9.89 (active) in [13]; -2.03 (inactive) in [14].
